# Assay outcomes from PubChem BioAssay.
# Hits are enriched below; roughly 1.1% of the tested compounds scored in any of these assays.
# Vc quorum ag: inducers of Vibrio cholerae quorum light production without autoinducers, primary screen, BH1578 luxS cqsA deficient, single point; V. cholerae BH1578 lux reporter, luminescence, 6 h; activation, % at 18.7 µM; 0.16% of 350,000 active; AID 588436, 2011; in the data active = activation mostly above about 9.7%, no sharp cut-off
# Y pestis TopoI: Yersinia pestis topoisomerase I inhibitors, primary screen, biochemical, cleavage product accumulation, plate reader, single point. DNA topoisomerase I (Yersinia pestis CO92). Y. pestis Topo-I cleavage product accumulation. activity, % at 10 µM. 0.064% of 360,000 active. AID 504884, 2011; in the data active = activity above about 50%, passing the limit was not always enough
# CCHFV vOTU inh: CCHFV vOTU protease inhibitors, primary screen, biochemical, Pep-AMC substrate, fluorescence. Crimean-Congo hemorrhagic fever virus L polyprotein viral ovarian tumor (vOTU) protease …. inhibition, % at 11.5 µM. AID 651958, 2012. 0.55% of 370,000 active; in the data active = inhibition above about 30%
# PrPC TRFRET: inhibitors of human cell surface prion protein PrPC, primary screen, cell-based, TR-FRET; TR-FRET read-out; inhibition, % at 13.8 µM; 0.43% of 370,000 active; AID 720596, 2013; in the data active = inhibition above about 24%
# Numbers stand for hits; – = inactive; · = not tested or not shown; + = active, no number.
SMILES,Vc quorum ag,Y pestis TopoI,CCHFV vOTU inh,PrPC TRFRET
COc1ccc2cc3[n+](cc2c1O)CCc1cc2c(cc1-3)OCO2,·,·,101.3,–
COc1ccc(Cc2c(-c3ccccc3)nc3ccc(Cl)cn23)c(C)c1,·,·,–,–
COc1ccc(NC(=O)/C(Cl)=C(/Cl)S(=O)(=O)Cc2ccccc2)cn1,–,–,–,94.3
Cc1ccc(SCc2cc(=O)[nH]c(Nc3nc(C)c4ccc(C)cc4n3)n2)cc1,–,113.2,–,–
COc1ccc(-c2csc(Nc3ccc(S(=O)(=O)Nc4cc(C)on4)cc3)n2)cc1,–,–,–,–
Cc1ccc(C(=O)C2=C(O)C(=O)N(Cc3cccnc3)C2c2cccc(Oc3ccccc3)c2)o1 (stereo not drawn),·,·,–,44.0
Cc1ccc(Cn2ccc(NC(=O)c3cc(-c4cccs4)on3)n2)cc1,–,87.0,–,–
Cc1cccc(CCNC(=O)CCc2c(C)nc3ncnn3c2C)c1,–,–,–,–
CCOc1ccc(CNS(=O)(=O)c2c(C)nc3scc(C)n3c2=O)cc1OC,–,–,–,–
O=C(NCC1CCCO1)c1coc2nc3ccccc3nc12 (stereo not drawn),+,–,–,–
O=C(CSc1nnc2n1CCCN2)c1ccc(Cl)cc1,31.8,–,–,–
C#CCOCCOCCOCCNc1nc(N2CCN(C(=O)CCCCCCCCCCNC(=O)[C@H]([C@@H](C)CC)n3cc(CCCCCN)nn3)CC2)nc(N2CCN(C(=O)CCCCCCCCCCNC(=O)[C@H]([C@@H](C)CC)n3cc(CCCCN=C(N)N)nn3)CC2)n1,–,104.9,·,·
COc1ccccc1C1N(c2ccc(Cl)cc2)C(=O)C2CCCN21 (stereo not drawn),–,–,–,–
C=C1C(=O)[C@@]23[C@H](O)C[C@@H]4C(C)(C)CC[C@H](O)[C@]4(C)[C@@H]2C[C@H](O)[C@@H]1[C@H]3O,–,–,–,25.3
Cc1nnc(SCC(=O)N2c3ccccc3C(C)(c3ccccc3)CC2(C)C)s1 (stereo not drawn),–,59.1,–,–
Cc1cc2oc(C(=O)NC3CCS(=O)(=O)C3)cc(=O)c2cc1C (stereo not drawn),–,–,–,–
Cc1noc(C)c1CSCC(=O)N(C)CC(=O)Nc1ccc(Cl)cc1,–,–,–,–
C=C1C(=O)[C@@]23[C@H](O)C[C@@H]4C(C)(C)CC[C@H](O)[C@@]4(C)[C@@H]2CC[C@@H]1[C@H]3O,–,–,–,70.9
COc1ccc(C(c2oc(CO)cc(=O)c2O)c2oc(CO)cc(=O)c2O)cc1OC,–,–,–,–
N#CC(C#N)=C(N)/C(C#N)=C/c1cc(O)c(O)c(O)c1,–,–,–,60.9
CCOC(=O)C1CCN(C(=O)c2cc3c(OC)c(OC)c(OC)cc3[nH]2)CC1,–,–,–,–
COc1ccc(/C=C2/C(=O)N=C(N)N2C)cc1OC,16.7,–,–,–
CC(C)CC(=O)NC(=S)Nc1ccc(S(=O)(=O)N2CCN(C)CC2)cc1,–,–,–,–
Cc1ccccc1CS(=O)(=O)Cc1ccc(C(=O)NCc2ccccn2)o1,–,–,–,–
O=C1NC[C@H](Cc2ccc(O)cc2)N(C[C@@H]2CCCN2C[C@H](Cc2ccccc2)N2C[C@H](Cc3ccccc3)N(CCc3ccccc3)C(=O)C2=O)C1=O,·,·,–,–
SMILES,Vc quorum ag,Y pestis TopoI,CCHFV vOTU inh,PrPC TRFRET
CCOC(=O)c1cc(C)sc1NC(=O)CSC1=NCCS1,–,–,–,–
CCOC(=O)c1nn(-c2ccc(C)cc2)cc1O,+,–,–,–
Nc1cc2nsnc2cc1Br,–,–,97.3,–
COc1ccccc1OCC(=O)Nc1cc(NC(=O)COc2ccccc2OC)cc(C(=O)O)c1,–,–,–,–
CC(C)n1cc(CN2CCC(n3nccc3NC(=O)CCCc3ccccc3)CC2)cn1,–,–,–,–
CC(C)N(C(=O)COC(=O)c1ccc(O)cc1)C(C)C,–,–,–,–
COc1ccc(NC(=O)Nc2ccccc2OC)cc1,–,–,–,–
C=CCn1c(O)c(C(C)=NCCc2ccccc2)c(=O)[nH]c1=O,–,–,–,–
COc1ccc(-c2nnc(SCC(=O)Nc3ccccc3)n2C)cc1,35.7,–,–,–
CC(=O)Nc1ccc(S(=O)(=O)N(CC(=O)Nc2cc(C)on2)Cc2ccc(F)cc2)cc1,–,–,–,–
Cc1ccc(-c2noc(CCC(=O)NCc3ccccc3CN3CCOCC3)n2)cc1,–,–,–,–
O=C(CSc1cn(CCNC(=O)c2ccccc2F)c2ccccc12)NCC1CCCO1 (stereo not drawn),–,–,–,–
Cc1ccc2nc(Nc3nc(CSc4nnc(C)s4)cc(=O)[nH]3)nc(C)c2c1,–,58.4,–,–
COC(=O)C1=CN(C)C=C(C(=O)OC)C1c1ccsc1,16.7,–,–,–
CCOc1ccccc1CNC(c1ccccc1)c1ccccc1,–,52.4,–,–
O=C(N/N=C/c1cccc(O)c1)c1ccc(NC(=O)C2CCCCC2)cc1,–,–,–,–
Cc1ccc(-c2nc(C#N)c(NCC3CCCO3)o2)cc1 (stereo not drawn),–,–,–,–
CCCCCCOc1ccc(N2C(=O)CC(S/C(N)=N/N=C(\C)c3cccs3)C2=O)cc1 (stereo not drawn),–,62.6,–,–
CC1(C)Cc2c(c(N3CCCC3)nc3sc(C(=O)Nc4ccccc4)c(N)c23)CO1,–,–,–,–
Cc1ccc2[nH]c3c(c2c1)CCCC3C(N)=O (stereo not drawn),–,–,–,–
O=C(CCCCCn1c(=S)[nH]c2ccc(Br)cc2c1=O)NCC1CCCO1 (stereo not drawn),·,–,–,–
C[C@H]1C(=O)[C@]23C[C@H]1CC[C@H]2[C@]1(C)[C@@H](O)CC[C@@](C)(C(=O)O)[C@H]1C[C@@H]3O,·,·,–,–
CCc1[nH]nc(C(=O)N2CCCC(C(=O)c3cccc(C(F)(F)F)c3)C2)c1C (stereo not drawn),–,–,–,–
Cc1cnc(NC(=O)c2c(Cl)cnn2C)s1,–,–,–,–
O=C(c1cc2c(s1)CCCC2)N1CCN(S(=O)(=O)c2ccccc2C(F)(F)F)CC1,–,57.8,–,–
SMILES,Vc quorum ag,Y pestis TopoI,CCHFV vOTU inh,PrPC TRFRET
O=C1CSc2ccc(C(=O)Nc3cccc(S(=O)(=O)Nc4ccc(Br)cc4)c3)cc2N1,–,–,–,35.6
Cc1ccc2cc(COC(=O)c3ccco3)c(=O)[nH]c2c1,16.7,–,–,–
CCN=C1Cn2c(nc3scc(-c4ccccc4)c3c2=O)CN1CC,16.7,–,–,–
Oc1ccc(Br)cc1CNc1cccc2cccnc12,–,–,–,–
O=C(NCc1cc(C(F)(F)F)ccc1Cl)c1cccc2c1C(=O)c1ccc(N3CCC(N4CCCCC4)CC3)cc1S2(=O)=O,–,–,–,46.2
COc1ccc(-c2ccc3nnc(SCC(=O)N4CCCC4)n3n2)cc1,–,–,–,–
COC(=O)C(Cc1ccccc1)NC(=O)C(CC(C)C)NC(=O)OC(C)(C)C (stereo not drawn),–,–,–,–
CC1CC(C)CN(C(=O)COC(=O)c2ccc[nH]c2=O)C1 (stereo not drawn),25.0,–,–,–
Cc1ccc(C)c(Cn2c(O)c(N=NC(=S)Nc3ccccc3F)c3ccccc32)c1,80.1,–,–,–
COc1cccc(OC)c1C(=O)Nc1ccc2c3c(cccc13)CC2,16.7,–,–,–
COc1ccc(NC(=O)C(=O)NNC(=O)c2cccs2)c(OC)c1,–,–,–,–
O=C1NC(Cc2ccccc2)c2nc3ccc(F)cc3c(=O)n2-c2cc3ccccc3cc21 (stereo not drawn),–,66.0,–,–
